PP5 inh: blocks human protein phosphatase 5 activity. actives 0.18% (n = 320,000). AID 1987. P53041. inhibition, % at 6.7 µM. purified PP5c, OMFP substrate fluorescence;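 active = inhibition above the campaign's mean inhibition across all tested compounds plus 3 SD, cut at about 9.5% in these data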
CSC inhib: blocks cancer stem cells; inhibition, % at 7.5 µM; actives 1.1% (n = 300,000); cancer stem cell-like cells viability, luminescence; in the data active = inhibition above about 75%; tested in HMLE shEcad cells
SKKanGAS inh: SKKanGAS growth inhibition | S. pyogenes SKKanGAS, kanamycin growth, BacTiter-Glo, 6 h | actives 1.3% (n = 300,000) | inhibition, % at 7.5 µM | AID 1662;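 active = mean replicate score, as percent of positive control median, at least 50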;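 also: strain carries kanamycin resistance gene driven by streptokinase promoter and grows in 40 µg/ml kanamycin; loss of luminescence reflects streptokinase promoter inhibition or plain growth inhibition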
Beta cell apopt: blocks beta cell apoptosis | INS-1E cytokine-induced death, ATP luminescence, 48 h; percent of positive-control rescue, neutral wells zero | protection from apoptosis, % (test concentration not listed) | actives 0.8% (n = 300,000);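 active = Every replicate reaches about 75%, or at least half do and their mean reaches it too, limit read from the data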;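 also: higher means more ATP so stronger rescue from cytokine killing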
PP1 counter: blocks human PP1-alpha phosphatase, a PP5 counter-screen | P62136 | AID 2235 | purified PP1alpha, OMFP fluorescence | inhibition, % at 6.7 µM | actives 0.9% (n = 320,000);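 active = inhibition above the mean inhibition of all tested compounds plus 3 SD, computed separately for each screening campaign, cut at about 15% in these data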
Target sequence (P62136 whole entry, looked up): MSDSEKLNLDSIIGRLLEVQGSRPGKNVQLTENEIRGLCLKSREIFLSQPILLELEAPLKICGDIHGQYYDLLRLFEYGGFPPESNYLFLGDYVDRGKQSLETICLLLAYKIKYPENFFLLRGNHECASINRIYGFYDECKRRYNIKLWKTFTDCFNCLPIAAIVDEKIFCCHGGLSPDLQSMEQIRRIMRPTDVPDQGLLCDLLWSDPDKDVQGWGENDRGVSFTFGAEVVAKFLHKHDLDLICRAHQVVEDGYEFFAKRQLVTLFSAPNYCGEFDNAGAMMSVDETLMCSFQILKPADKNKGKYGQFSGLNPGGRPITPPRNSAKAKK
A number is an active result. Shown are actives, neighbours in structure and some others; about 3.1% of the full set was active somewhere.

What do the screens show for `N#CC1=C(N)Oc2c(ccc3cccnc23)C1c1ccccc1` (stereo not given)?
PP5 inh: inactive; CSC inhib: inactive; SKKanGAS inh: inactive; Beta cell apopt: 97; PP1 counter: inactive

How did CNc1ccccc1C(C)(C)c1cc(-c2cc(C)cc(C)c2)no1 do in these assays?
PP5 inh: inactive; CSC inhib: 97; SKKanGAS inh: inactive; Beta cell apopt: inactive; PP1 counter: inactive

How did CCC(C)Sc1cc(C(F)(F)F)c(C(=O)Nc2ccc(Cl)cc2)cn1 (stereo not given) do in these assays?
PP5 inh: inactive; CSC inhib: inactive; SKKanGAS inh: 70; Beta cell apopt: inactive; PP1 counter: inactive

Results for Cc1ccc(-c2csc(NC(=O)CSc3nc4ccccc4[nH]3)n2)cc1 ?
SKKanGAS inh: inactive

What do the screens show for `NNc1nc(-c2ccccc2)cc(-c2ccccc2O)n1`?
PP5 inh: inactive; CSC inhib: inactive; SKKanGAS inh: inactive; Beta cell apopt: 79.1; PP1 counter: inactive

How did Cc1oc2c(c1C(=O)O)C(=O)c1ccccc1C2=O do in these assays?
PP5 inh: inactive; CSC inhib: inactive; SKKanGAS inh: inactive; Beta cell apopt: inactive; PP1 counter: inactive

Results for O=C(CCCCl)NC1=NN(c2ccccc2)C(=O)C1 ?
PP5 inh: inactive; CSC inhib: inactive; Beta cell apopt: inactive; PP1 counter: inactive

What do the screens show for `Clc1ccc(-c2n[nH]c3c2CCC3)c(Cl)c1`?
PP5 inh: inactive; CSC inhib: inactive; SKKanGAS inh: 96; Beta cell apopt: inactive; PP1 counter: inactive

How did COc1ccc(-c2sc3ccccc3c2/C=C/c2ccncc2)cc1 do in these assays?
CSC inhib: 102; Beta cell apopt: inactive

What do the screens show for `c1ccc(CSc2nc3ncncc3[nH]2)cc1`?
PP5 inh: inactive; CSC inhib: inactive; SKKanGAS inh: inactive; Beta cell apopt: inactive; PP1 counter: inactive

What do the screens show for `CCCCC1CCC(C(=O)OCC(=O)N(CCOC)c2c(N)n(Cc3ccccc3)c(=O)[nH]c2=O)CC1` (stereo not given)?
PP5 inh: inactive; CSC inhib: inactive; SKKanGAS inh: inactive; Beta cell apopt: inactive; PP1 counter: inactive

How did COc1ccc(/C=C/C(=O)Nc2ccc(OC)nc2)cc1 do in these assays?
PP5 inh: inactive; CSC inhib: inactive; SKKanGAS inh: inactive; Beta cell apopt: inactive; PP1 counter: inactive

What do the screens show for `CCc1nc2nc(C)c(NS(=O)(=O)c3ccc(C4CCCCC4)cc3)c(=O)n2[nH]1`?
PP5 inh: inactive; SKKanGAS inh: inactive; Beta cell apopt: inactive; PP1 counter: inactive

What do the screens show for `CNC(=O)C(=O)NCCC1CCCCN1S(=O)(=O)c1cccs1` (stereo not given)?
PP5 inh: inactive; CSC inhib: inactive; SKKanGAS inh: inactive; PP1 counter: inactive

What do the screens show for `Nc1c(C(=O)Nc2ccc(F)cc2)sc(=S)n1-c1ccccc1F`?
PP5 inh: inactive; CSC inhib: inactive; SKKanGAS inh: inactive; Beta cell apopt: inactive; PP1 counter: inactive

Results for O=C(NNC(=O)c1ccccc1O)c1ccc(Cl)c(S(=O)(=O)N2CCc3ccccc32)c1 ?
PP5 inh: inactive; CSC inhib: inactive; SKKanGAS inh: inactive; Beta cell apopt: 83; PP1 counter: inactive

Results for O=C1NC(=S)S/C1=C\c1ccc(SCc2ccco2)o1 ?
PP5 inh: inactive; CSC inhib: inactive; Beta cell apopt: inactive; PP1 counter: inactive

How did O=C1CN(/N=C/c2ccc([N+](=O)[O-])o2)C(=O)N1 do in these assays?
PP5 inh: inactive; CSC inhib: inactive; SKKanGAS inh: 84; Beta cell apopt: inactive; PP1 counter: inactive

What do the screens show for `Cc1c(C(=O)N(C)C)sc2nc(-c3ccccn3)[nH]c(=O)c12`?
PP5 inh: inactive; CSC inhib: inactive; SKKanGAS inh: inactive; Beta cell apopt: inactive; PP1 counter: inactive

How did CCOC(=O)Cc1cc(=O)n2[nH]c(C)c(-c3ccccc3)c2n1 do in these assays?
PP5 inh: inactive; CSC inhib: inactive; SKKanGAS inh: inactive; Beta cell apopt: inactive; PP1 counter: 15

Results for COC(=O)c1ccc(C(=O)OC)c(NC(=O)CN(C)Cc2cccc(Cl)c2Cl)c1 ?
PP5 inh: inactive; CSC inhib: inactive; SKKanGAS inh: 69; Beta cell apopt: inactive; PP1 counter: inactive

What do the screens show for `O=S(=O)(c1cccs1)N1CCN(CC(O)COc2cc(Cl)ccc2Cl)CC1` (stereo not given)?
PP5 inh: inactive; CSC inhib: inactive; Beta cell apopt: 83.2; PP1 counter: inactive

Results for Cc1[nH]n(-c2ccccc2)c(=O)c1/C=N/N(c1ccccc1)c1ccccc1 ?
PP5 inh: inactive; CSC inhib: inactive; SKKanGAS inh: 78; Beta cell apopt: inactive; PP1 counter: inactive

Compound activity as filed in PubChem.
